This is an account of results in PubChem BioAssay (Tox21).

“And” between values parts separate entries of the source, which are not always exact repeats. Identical values can stand only once. Records with an inconclusive call do not appear. A structure can be active in one record and inactive in another. The source made the active and inactive calls. Calls follow the shape of the dose curve; as a rule, active = well fitted curve in the direction sought with a large enough effect in the repeat runs; inconclusive = weak or mixed curves; inactive = no such curve, though single readings can be large; an effect the other way counts as inactive or inconclusive.

Assay [1] is described as follows: qHTS RealTime-Glo MT Cell Viability Assay in HEK293 cells - 16 hour (AID 1224872). Also: nearly all actives have a fitted effect of over 50% in size. Also: potency is read from the fitted curve at half-maximal effect. A digest of the protocol: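 Tox21 10K qHTS, HEK293, 600 cells/well, RealTime-Glo reagent co-dispensed with cells; 5 h preincubation, compound by pintool, 37 C, luminescence at 0–40 h.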
Assay [2] in a line: qHTS RealTime-Glo MT Cell Viability Assay in HepG2 cells - 8 hour (AID 1224873). Also: nearly all actives have a fitted effect of over 55% in size. Also: potency is read from the fitted curve at half-maximal effect. An outline of the steps:
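HepG2 cells (600/well) mixed with RealTime-Glo MT reagent, settled 5 h at 37 C/5% CO2 before compound addition. Nonlytic NanoLuc luminescence from viable-cell prosubstrate reduction read repeatedly during 40 h treatment at 37 C.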

Assay [3] is described as follows: qHTS RealTime-Glo MT Cell Viability Assay in HEK293 cells - 40 hour (AID 1224874). Also: nearly all actives have a fitted effect of over 50% in size. Also: potency is read from the fitted curve at half-maximal effect. Conditions: RealTime-Glo luminescence; max response: stronger effect = lower value. An outline of the steps: (§1)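 Kinetic, non-lysing viability readout. Seed HEK293 (600/well) with reagent, incubate 5 h at 37 C/5% CO2, pin 23 nL compound in DMSO, incubate at 37 C, read luminescence at 0, 8, 16, 24, 32, 40 h.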

A short description of assay [4]: A CellTox Green Cytotoxicity Assay to monitor cytotoxicity in HEK293 cells - 24 hour (AID 1224875). Also: nearly all actives have a fitted effect of over 45% in size. Also: potency is read from the fitted curve at half-maximal effect. An outline of the steps: (§2)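 Real-time, in one plate: 600 HEK293 cells/well with dead-cell DNA dye, pinned compound after 5 h, 37 C incubation over 40 h; viable cells give no appreciable fluorescence.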
The nature of assay [5]: A CellTox Green Cytotoxicity Assay to monitor cytotoxicity in HepG2 cells - 16 hour (AID 1224876). Also: nearly all actives have a fitted effect of over 45% in size. Also: potency is read from the fitted curve at half-maximal effect. A digest of the protocol:
(§3)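 Cytotoxicity was tracked as dead-cell DNA fluorescence in HepG2 cells treated with test compounds at 37 C; each time-point value comes from one kinetic series spanning 0, 8, 16, 24, 32 and 40 h.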

The nature of assay [6]: qHTS RealTime-Glo MT Cell Viability Assay in HepG2 cells - 32 hour (AID 1224877). Also: nearly all actives have a fitted effect of over 55% in size. Also: potency is read from the fitted curve at half-maximal effect. A digest of the protocol: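 Cells + NanoLuc/prosubstrate dispensed (600 cells/well) → 5 h at 37 C/5% CO2 → compounds in DMSO transferred → 40 h incubation at 37 C, luminescence read at 0, 8, 16, 24, 32, 40 h.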
Assay [7] in a line: A CellTox Green Cytotoxicity Assay to monitor cytotoxicity in HepG2 cells - 24 hour (AID 1224878). Also: nearly all actives have a fitted effect of over 45% in size. Also: potency is read from the fitted curve at half-maximal effect. An outline of the steps: as §3
Assay [8] in a line: A CellTox Green Cytotoxicity Assay to monitor cytotoxicity in HepG2 cells - 40 hour (AID 1224879). Also: nearly all actives have a fitted effect of over 40% in size. Also: potency is read from the fitted curve at half-maximal effect. An outline of the steps:
as §3

A short description of assay [9]: qHTS RealTime-Glo MT Cell Viability Assay in HEK293 cells - 0 hour (AID 1224880). Also: top concentration of the series differs between compounds; nearly all actives have a fitted effect of over 45% in size. An outline of the steps:
as §1

Assay [10] in a line: A CellTox Green Cytotoxicity Assay to monitor cytotoxicity in HEK293 cells - 32 hour (AID 1224881). Also: nearly all actives have a fitted effect of over 40% in size. Also: potency is read from the fitted curve at half-maximal effect. A digest of the protocol: as §2
% is scaled to controls: 0 for no effect and ±100 for the full control effect.

Regarding `CC(C)(C)NC(=O)[C@@H]1CN(Cc2cccnc2)CCN1C[C@@H](O)C[C@@H](Cc1ccccc1)C(=O)N[C@H]1c2ccccc2C[C@H]1O`, the Potency result in assay [1], in assay [2], in assay [4], in assay [5], in assay [6] and in [7] was “inactive” throughout. The Potency entry in assay [8], in assay [9] and in [10] was “inactive” in each case. Also, the max response in assay [3] is 0.0575% (inactive) and 0.362% (inactive).
`COc1ccc(Cc2cnc(N)nc2N)cc1OC`: the Potency result in [1], in assay [2], in assay [4], in assay [5], in [6] and in assay [7] was “inactive” throughout. Also, the Potency result in [8], in [9] and in [10] was “inactive” each time. In addition, the max response in assay [3] was 0.446% (inactive).
With `c1ccc2c(c1)-c1cccc3c1c-2cc1ccccc13`, the Potency result in assay [1], in [2], in [4], in assay [5], in assay [6] and in assay [7] was “inactive” each time. The Potency entry in assay [9] and in assay [10] was “inactive” throughout. The max response in assay [3] is 1.04% (inactive). For the same molecule, the Potency in [8] was 1.91 µM (active) and inactive.
In the case of `CC[C@@H](N)CO`, the Potency result in assay [1], in [2], in assay [4], in [5], in assay [6] and in [7] was “inactive” in each case. Further, the Potency entry in assay [8], in assay [9] and in assay [10] was “inactive” throughout. Besides, the max response in assay [3] is -8.2% (inactive).
Regarding `C=CS(=O)(=O)O`, the Potency result in assay [1], in [2], in assay [4], in assay [5], in assay [6] and in [7] was “inactive” throughout. Also, the Potency entry in [8], in assay [9] and in assay [10] was “inactive” throughout. In [3], the max response is 2.23% (inactive).
Take `CCN(CC)CCOc1ccc(/C(=C(\Cl)c2ccccc2)c2ccccc2)cc1`: the Potency in assay [1] was 14.1 µM (active) and 21.3 µM (active); in assay [2], 31.6 µM (active); in [3], 12.6 µM (active) and 19 µM (active); in assay [4] it was 31.6 µM (active) and 23.9 µM (active); in assay [5] it was 31.6 µM (active) and 21.3 µM (active); in assay [6] it was 19.9 µM (active) and 23.9 µM (active). In addition, the Potency in [7] is 19.9 µM (active) and 21.3 µM (active); in assay [8] it was 17.7 µM (active) and 16.9 µM (active); in assay [10], 28.1 µM (active) and 23.9 µM (active). The Potency result in [9] is “inactive”.
Take `CN1C(=O)c2ccc([N+](=O)[O-])cc2C1=O`: the Potency entry in [1], in assay [2], in assay [4], in assay [5], in assay [6] and in [7] was “inactive” in each case. For the same molecule, the Potency result in [8], in [9] and in assay [10] was “inactive” in each case. The max response in [3] is 0.763% (inactive).
Take `CC(COc1ccccc1)N(CCCl)Cc1ccccc1` (stereo unspecified): the Potency is 49.5 µM (active) and 49 µM (active) in [1]; 49.5 µM (active) and 49 µM (active) in [3]; 55.5 µM (active) and inactive in assay [7]; 55.5 µM (active) in assay [8]; 55.5 µM (active) and 21.3 µM (active) in [10]. The Potency result in assay [2], in [4], in [5], in assay [6] and in assay [9] was “inactive” throughout.
Take `C1COC(NC(C2CC2)C2CC2)=N1`: the Potency result in assay [1], in [2], in [4], in assay [5], in [6] and in assay [7] was “inactive” throughout. Also, the Potency entry in assay [8], in assay [9] and in assay [10] was “inactive” in each case. Moreover, the max response in assay [3] is 5.02% (inactive).
As to `C#CC(C)(CC)OC(=O)c1ccccc1C(=O)O` (stereo unspecified), the Potency entry in [1], in [2], in assay [4], in [5], in assay [6] and in [7] was “inactive” in each case. The Potency entry in assay [8], in assay [9] and in [10] was “inactive” in each case. Also, in assay [3], the max response was 0.788% (inactive).
Consider `Nc1ccc2cc3ccccc3cc2c1`, for which the Potency entry in [1], in assay [2], in assay [4], in assay [5], in [6] and in assay [7] was “inactive” throughout. The Potency entry in assay [8], in [9] and in [10] was “inactive” in each case. Moreover, the max response in [3] was -15.8% (inactive) and 6.47% (inactive).
`CC(N)=O`: the Potency entry in assay [1], in assay [2], in assay [4], in assay [5], in [6] and in assay [7] was “inactive” throughout. Further, the Potency entry in assay [8], in assay [9] and in assay [10] was “inactive” each time. The max response in [3] is 14.5% (inactive).
Turning to `OCCOCCN1CCN(C(c2ccccc2)c2ccc(Cl)cc2)CC1` (stereo unspecified), the Potency in assay [1] is 9.64 µM (active) and inactive; in assay [3], 7.66 µM (active); in assay [5], 38.4 µM (active) and inactive; in [6], 48.3 µM (active) and inactive; in assay [7] it was 38.4 µM (active) and inactive; in [8], 38.4 µM (active). The Potency entry in [2], in [4], in assay [9] and in assay [10] was “inactive” each time. The max response in [3] was -17.5% (inactive).
For the molecule `CC(=O)Nc1ccc(C(=O)CCl)cc1`, the Potency result in assay [1] was “inactive and 13.8 µM (active)”; in assay [3], 21.9 µM (active); in assay [6] it was “inactive and 21.9 µM (active)”; in [7], “inactive and 21.9 µM (active)”; in assay [8], “inactive and 19.5 µM (active)”; in [10], “inactive and 15.5 µM (active)”. In addition, the Potency entry in assay [2], in assay [5] and in assay [9] was “inactive” throughout. Besides, the max response in [3] was 19.7% (inactive).
Regarding `O=C(O)Cn1cnnn1`, the Potency result in [1], in [2], in assay [4], in assay [5], in assay [6] and in [7] was “inactive” each time. For the same molecule, the Potency result in assay [8], in assay [9] and in assay [10] was “inactive” throughout. The max response in [3] is 0.0865% (inactive).
Regarding `CC(C)(C)c1ccc(O)c(C(C)(C)C)c1`, the Potency in assay [1] is 34.5 µM (active); in [2], 38.9 µM (active); in [3] it was 38.7 µM (active); in assay [4], 21.8 µM (active) and 34.7 µM (active); in assay [5], 48.8 µM (active) and 43.6 µM (active); in assay [7] it was 48.8 µM (active) and 43.6 µM (active). Further, the Potency in assay [8] is 48.8 µM (active) and 43.6 µM (active); in assay [10] it was 24.4 µM (active) and 34.7 µM (active). Further, the max response in assay [3] is -25% (inactive). In addition, the Potency entry in assay [9] was “inactive”.
For the molecule `CC1=C(C=O)C(C)(C)CC=C1`, the Potency result in [1], in assay [2], in [4], in assay [5], in [6] and in assay [7] was “inactive” in each case. The Potency result in assay [8], in [9] and in assay [10] was “inactive” throughout. Moreover, the max response in assay [3] is -1.02% (inactive).
Take `c1ccc2c(c1)CCCC2C1=NCCN1` (stereo unspecified): the Potency result in assay [1], in assay [2], in [4], in assay [5], in assay [6] and in assay [7] was “inactive” in each case. In addition, the Potency entry in assay [8], in [9] and in assay [10] was “inactive” each time. Moreover, in [3], the max response is 3.27% (inactive).
